KB-V1 MDR tox – kills drug-selected multidrug resistant KB-V1 cells. AID 1347076. Potency, µM (doses to about 46.1 µM), actives largely listed as cytotoxic. KB-V1 MDR cells viability, CellTiter-Glo, 72 h. 400,000 compounds, 3.4% hits; further: on the % scale 0 is the no-effect control and ±100 the full control effect; nearly all actives have a fitted effect of over 60% in size
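Following 72 h at 37 degrees C with compound, KB-V1 cell viability was read by CellTiter-Glo luminescence, medium being phenol-red-free DMEM plus 10% FBS; concentration-response parameters came from normalized, curve-fitted qHTS data.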
KB-3-1 cytotox – KB-3-1 parental cell cytotoxicity; KB-3-1 viability, CellTiter-Glo ATP luminescence, 72 h; Potency, µM (series often up to 46.1 µM), hits mostly cytotoxic; 400,000 compounds, 1.4% hits; further: on the % scale 0 is the no-effect control and ±100 the full control effect; nearly all actives have a fitted effect of over 60% in size
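Parental KB-3-1 adenocarcinoma cells in phenol-red-free DMEM with 10% FBS were pin-treated with compounds at several concentrations, incubated 72 h at 37 °C, and viability read by CellTiter-Glo luminescence; concentration-effect curves were fitted after normalization.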
HT1080NT lethal – kills 2HG-producing HT-1080-NT fibrosarcoma cells. Potency, µM (titrated, usually from 46.1 µM), for the others: top-dose activity, negative = less viability, usual class: cytotoxic. AID 686970. 360,000 compounds, 1.6% hits. HT-1080-NT fibrosarcoma viability, CellTiter-Glo ATP luminescence, 48 h;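 further: NT is the 2HG producing partner of a matched IDH1 knockdown line; 0% = DMSO-treated cells and -100% = media-only wells without cells; nearly all actives have a fitted effect of over 55% in size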
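Compounds were tested in concentration-response format on HT-1080-NT cells for 48 hours at 37 degrees C. Cell viability came from CellTiter-Glo luminescence; curves were classified by r2, response magnitude and activity.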
HT1080 IDH1KD tx – toxicity to HT-1080 IDH1 knockdown cells (counter line); HT-1080 IDH1 knockdown viability, ATP luminescence, 48 h; AID 686971; 360,000 compounds, 2% hits; Potency, µM (titrated, usually from 46.1 µM), for inactives: at the top dose activity, negative = toxicity, actives largely listed as cytotoxic;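 further: 0% = DMSO wells and -100% = cell-free medium wells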
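Viability of IDH1-knockdown HT-1080 fibrosarcoma cells was assessed by CellTiter-Glo after 48 h at 37 °C with titrated compound; concentration-effect curves were classified by fit quality and response size.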
MCF10A rereplic – inducers of DNA re-replication in MCF 10A breast cells | AID 624296 | 350,000 compounds, 2.9% hits | Potency, µM (series often up to 46.1 µM), for inactives: at the top dose activity, positive = re-replication, actives largely listed as activators | MCF 10A DNA re-replication, Hoechst nuclear intensity, 48 h; further: % of control where 0% means no effect; nearly all actives have a fitted effect of over 50% in size
SW480 rereplic – inducers of DNA re-replication in SW480 colon cancer cells | 340,000 compounds, 1.8% hits | SW480 DNA re-replication, Hoechst DNA content imaging, 48 h | Potency, µM (top dose mostly 46.1 µM), for the others: top-dose re-replication activation, hits mostly activators; further: % of control where 0% means no effect; nearly all actives have a fitted effect of over 55% in size
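Hoechst fluorescence of nuclei (405 nm excitation, 500-530 nm emission) measured by plate-scanning imager after 48 hr compound exposure at 37 C; re-replication scored as increased number of nuclei with elevated intensity.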
Starred values were filed as active, the others as inactive; i = inactive; ? = inconclusive; nt = no result given; ! = a repeat was not active; [ ] = remark or other dose. Most compounds without a hit are left out; they make up all but 8% or so of the library. The call rests on the fitted dose curve; in most records, active means well fitted curve in the direction sought with a large enough effect; inconclusive means small, poorly fitted or top-dose-only effect, or another doubt; inactive means no such curve, though single readings can be large; an effect the other way counts as inactive or inconclusive. Potency means the concentration at half of the fitted maximal effect.

SMILES | KB-V1 MDR tox | KB-3-1 cytotox | HT1080NT lethal | HT1080 IDH1KD tx | MCF10A rereplic | SW480 rereplic
COc1ccccc1NC(=S)N(CCCN(C)C)Cc1cc2cc3c(cc2[nH]c1=O)OCO3 | i | i | -3% | -3% | -3% | 0%
COc1ccccc1-c1noc(-c2ccc(NC3CCCC3)c([N+](=O)[O-])c2)n1 | i | i | nt | nt | nt | nt
Cc1[nH]c(-c2ccc(F)cc2)cc1C(=O)N1CCN(c2ccc(Cl)cc2)CC1 | i | i | 3% | 6% | 5.8µM* | -2%
Cc1oc(-c2ccccc2)nc1Cn1cccc1C1=NC(c2ccccc2)CO1 (stereo not given) | 12µM* | 16µM* | -13% | ? | ? | ?
CC(Sc1nnc(-c2cccnc2)n1N)C(=O)NCCC1=CCCCC1 (stereo not given) | i | i | 1% | 5% | 0% | -4%
C=CCn1c(SCC(=O)c2[nH]c(C)c(C(C)=O)c2C)nnc1-c1ccncc1 | i | i | 3% | 2%[9.24 µM] | 2% | -6%
Cc1ccc(S(=O)(=O)N2CCCC2c2nc3ccccc3s2)cc1 (stereo not given) | 21µM* | i | 11% | -5% | 15% | 9%
COC(=O)c1c(C)oc2c1cc(NS(=O)(=O)c1c(C)cc(C)cc1C)c1ccccc12 | i | ? | nt | nt | nt | nt
Cc1ccccc1N(C(=O)Cc1c[nH]c2ccccc12)C(C(=O)NC1CCCCC1)c1ccco1 (stereo not given) | ? | i | ? | ? | ? | -6%
COc1ccc(-c2nc(C3CCCCC3)no2)cc1OC | 16µM* | i | 19% | -22% | 3% | 4%
Cc1cccc(NC(=S)N(CCN(C)C)Cc2cc3cccc(C)c3[nH]c2=O)c1 | 16µM* | i | -14% | -9% | 3% | ?
COc1ccccc1N(C(=O)CNC(=O)c1ccco1)C(C(=O)NC1CCCCC1)c1ccncc1 (stereo not given) | i | i | 18% | 16% | 3% | 3%
CC(C)c1ccc(/C=C(\c2nc3ccccc3[nH]2)S(=O)(=O)c2ccccc2)cc1 | 2.6µM* | ? | 5.2µM* | 3.3µM* | 2.6µM* | 12µM*
COc1ccc(-c2cc(C(=O)N/N=C/c3cccnc3)c3cc(C)cc(C)c3n2)cc1 | ? | i | ? | ? | 16µM* | ?
Cc1cc(C(C)(C)C)oc1C(=O)N(CC(=O)NC1CCCC1)Cc1ccccc1Cl | ? | i | -27% | ? | 3% | -7%
Cc1cc(=O)[nH]c(SCc2nnc(-c3ccccc3)o2)n1 | i | i | 11% | 27% | 2% | -2%
CC(=O)c1nc2ccccc2n1CCc1ccccc1 | i | i | 10% | 8% | 1.8µM* | -22%
COc1cc(/C=N/Nc2nc(N3CCCC3)nc(N3CCCC3)n2)ccc1O | i | i | -16% | -6% | ? | -3%
O=C(c1ccc(OC2CCN(Cc3ccc(C(F)(F)F)cc3)CC2)cc1)N1CCCCC1 | i | i | 13% | 16% | ? | -2%
COc1cccc(N2CCN(C(=O)c3ccc(CS(=O)c4ccccc4C)o3)CC2)c1 (stereo not given) | ? | 1µM* | 0.46µM* | 0.73µM* | ? | 5.8µM*
CCOC(=O)c1c(NC(=O)CCN2CCOCC2)sc2c1CC(C)(C)OC2 | 16µM* | i | 3% | -6% | ? | -2%
Cc1nn(C(=O)c2ccccc2)c(C)c1Sc1ccc(Cl)cc1 | 7.3µM* | ? | nt | nt | nt | nt
Nc1ccc(-c2cc(NC=O)c3ncc(-c4cccc(C(F)(F)F)c4)n3c2)cn1 | i | i | -8% | -26% | nt | nt
CC(C)(C)c1ccc(-c2nc(C#N)c(NCc3cccnc3)o2)cc1 | 21µM* | i | ? | ? | ? | 9%
Cc1ccc(N=Cc2nc(/C=C/c3cccc([N+](=O)[O-])c3)oc2O)cc1 | 16µM* | i | 22% | 7% | ? | -4%
SMILES | KB-V1 MDR tox | KB-3-1 cytotox | HT1080NT lethal | HT1080 IDH1KD tx | MCF10A rereplic | SW480 rereplic
CCOc1ccc(-c2nc3scc(-c4cccs4)c3c(=O)[nH]2)cc1 | i | i | 5% | 6% | 1.5µM* | 21%
O=C(CN(c1cccc(Br)c1)S(=O)(=O)c1ccccc1)N1CCc2ccccc2C1 | i | i | nt | nt | nt | nt
CCCCc1ccc(NC(=O)C(=O)NCCN2CCN(Cc3ccc([N+](=O)[O-])cc3)CC2)cc1 | ? | i | 0% | -1% | 3.3µM* | 10%
COc1ccc(-c2cc3nc(-c4ccccc4)cc(N4CCN(C(=O)c5ccccc5)CC4)n3n2)cc1 | i | i | -10% | -19% | nt | nt
O=C(CN1CCN(c2ccccn2)CC1)Nc1ccccc1Br | i | i | 3% | 0% | 13% | 0%
c1ccc(-c2onc(-c3ccco3)c2-c2ccc3[nH]ccc3c2)cc1 | 23µM*! | ? | -17% | -15% | ? | -2%
COc1ccc(C(=O)Nc2ccc(N3CCN(C(=O)c4ccccc4)CC3)cc2)cc1[N+](=O)[O-] | ? | i | -8% | -16% | 6% | -12%
CCC(C(=O)Nc1cc(Cl)ccc1OC)n1nc(-c2ccccc2)ccc1=O (stereo not given) | i | ? | nt | nt | nt | nt
COC(=O)c1ccc(Sc2nnnn2-c2ccccc2)c([N+](=O)[O-])c1 | ? | ? | ? | ? | ? | 10µM*
CC(C)(C)NC(=O)NC(=O)CSc1ncc(C(F)(F)F)cc1Cl | 13µM* | i | 10% | -4% | -2% | 2%
CCCCCC1CC(=O)N(Cc2ccccc2)C(=O)N1 (stereo not given) | i | i | 2% | 0% | 4% | 2%
CCC(C(=O)Nc1ccccc1F)n1nc(C)c2c(C)n(-c3ccccc3)nc2c1=O (stereo not given) | i | i | -9% | -14% | 4% | 29µM*
COc1ccc(-c2ccc3ncnc(N(C)Cc4csc(C)n4)c3c2)cc1OC | i | ? | nt | nt | nt | nt
Oc1cc(Nc2ccncc2)cc2cccnc12 | i | i | nt | nt | 22% | 4%

High-throughput results: PubChem BioAssay, National Center for Advancing Translational Sciences (NCATS)
